# Laboratory results reported in PubChem BioAssay (NCATS).
# Several values for one entry are separate records, joined by “and”; a condition that tells them apart may be missing. Equal values may be shown once. Inconclusive results are not listed. Where a call stands in place of a potency, no number is given. A structure can be active in one record and inactive in another. Activity calls are given as the source filed them. Unless noted, calls come from the whole dose curve.
# Assays:
# [1] = biological target: Bile acid receptor (Homo sapiens) (UniProt Q96RI1); test: qHTS assay for small molecule antagonists of farnesoid X receptor signaling (AID 588526)
# Outline: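 Beta-lactamase reporter antagonist mode: HEK293T FXR-UAS-bla cells, titrated compound, CDCA stimulation, 16 h 37 C, CCF4 dye 2 h RT. Data normalized to CDCA 50 uM and DMSO; Hill-fit IC50.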
# [2] = biological target: Bile acid receptor (Homo sapiens) (UniProt Q96RI1); test: qHTS assay for small molecule agonists of farnesoid X receptor signaling (AID 588527); conditions: HEK293T FXR-UAS-bla, beta-lactamase ratio, 16 h; stronger effect = higher value; note: series mostly up to about 77 µM
# Outline: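 FXR-UAS-bla HEK293T, 10% dialyzed FBS; cpds up to 92 uM titration, 16 h 37 C; CCF4 dye 2 h RT; fluorescence. Normalized to chenodeoxycholic acid 100 uM (100%) and DMSO (0%); Hill fit gives EC50, efficacy.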
# [3] = biological target: Peroxisome proliferator-activated receptor delta (Homo sapiens) (UniProt Q03181); test: qHTS assay for small molecule agonists of peroxisome proliferator-activated receptor delta signaling (AID 588534)
# Outline: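 Fluorescence from CCF4 substrate cleavage by beta-lactamase reporter, read 2 hrs at RT, measured agonist activity. Compounds were tested with 18 hrs exposure at 37 C. Concentration-response data fitted to Hill equation.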
# [4] = biological target: Androgen receptor (Homo sapiens) (UniProt P10275); test: qHTS assay for small molecule agonists of androgen receptor signaling (AID 588515; active = well fitted curve in the direction sought with a large enough effect in the signal ratio, with a control signal flat; the % refers to the signal ratio); conditions: AR-UAS-bla HEK293, beta-lactamase ratio, agonist 16 h; stronger effect = higher value
# Outline: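 EC50 and efficacy came from Hill fits of titrations (up to 92 uM) normalized to 30 nM R1881 as 100% and DMSO as 0%. Compound exposure was 16 h at 37 C on AR-UAS-bla HEK293 cells, with a 405/460/530 nm CCF4 fluorescence read.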
# [5] = biological target: Glucocorticoid receptor (Homo sapiens) (UniProt P04150); test: qHTS assay for small molecule agonists of glucocorticoid receptor signaling (AID 588532; active = well fitted curve in the direction sought with a large enough effect in the signal ratio, with a control signal flat; the % refers to the signal ratio); conditions: HeLa MMTV-bla, beta-lactamase ratio, agonist, 18 h; stronger effect = higher value; percent of dexamethasone control, DMSO zero
# Outline: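 Quantitative HTS using CellSensor MMTV-bla HeLa cells in charcoal/dextran-treated serum; compounds tested up to 92 uM. After 18 h at 37 C, CCF4 dye reported reporter induction.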
# [6] = qHTS assay for small molecule antagonists of peroxisome proliferator-activated receptor delta signaling (AID 588535; active = well fitted inhibition curve with a large enough effect in the signal ratio, with a control signal flat, not every such curve was filed as active; the % refers to the signal ratio;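 for max response: cells co-treated with a PPAR-delta agonist as stimulator during compound exposure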); conditions: HEK293T PPARd-UAS-bla, beta-lactamase FRET ratio, 18 h; 460 nm channel
# Outline: (§1)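 HEK293T PPAR-delta-UAS-bla cells, 4000/well, 2% charcoal/dextran FBS; 5 h 37 C; cpd titration; 18 h 37 C; CCF4 2 h RT; FI 460/530 nm; Hill fit → IC50, efficacy.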
# [7] = biological target: Peroxisome proliferator-activated receptor delta (Homo sapiens) (UniProt Q03181); test: as above
# Outline: as §1
# [8] = biological target: Peroxisome proliferator-activated receptor gamma (Homo sapiens) (UniProt P37231); test: qHTS assay for small molecule agonists of peroxisome proliferator-activated receptor gamma signaling (AID 588536; active = well fitted curve in the direction sought with a large enough effect in the signal ratio, with a control signal flat, not every such curve was filed as active; the % refers to the signal ratio)
# Outline: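 PPAR-gamma-UAS-bla HEK293 cells in medium with 1% charcoal/dextran-treated FBS were exposed to compounds for 16 h at 37 C. Beta-lactamase activity was read with CCF4 substrate (405 nm excitation, 460/530 nm emission).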
# [9] = biological target: Peroxisome proliferator-activated receptor gamma (Homo sapiens) (UniProt P37231); test: qHTS assay for small molecule antagonists of peroxisome proliferator-activated receptor gamma signaling (AID 588537; active = well fitted inhibition curve with a large enough effect in the signal ratio, with a control signal flat, not every such curve was filed as active; the % refers to the signal ratio; note: potency is the fitted concentration of half-maximal effect)
# Outline: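 Antagonist mode, beta-lactamase reporter in HEK293; charcoal/dextran FBS 1%; 3000 cells/well, 37 C 6-6.5 h; cpd titration + rosiglitazone 50 nM final, 16 h 37 C; CCF4, 2 h RT; 460/530 nm; Hill fit → IC50, efficacy.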
# [10] = biological target: Vitamin D3 receptor (Homo sapiens) (UniProt P11473); test: qHTS assay for small molecule antagonists of vitamin D receptor signaling (AID 588541);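 note: receptor activated by calcitriol during compound treatment; series mostly up to about 77 µM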
# Outline: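 Antagonist-mode beta-lactamase reporter assay: HEK293T VDR-UAS-bla cells were exposed to titrated compound alongside 1-alpha,25-dihydroxyvitamin D3 at 3 nM final for 16 h. Values were normalized to the 50 nM agonist control and DMSO basal, with IC50 and efficacy from Hill equation fits.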
# [11] = biological target: Vitamin D3 receptor (Homo sapiens) (UniProt P11473); test: qHTS assay for small molecule agonists of vitamin D receptor signaling (AID 588543)
# Outline: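 VDR-UAS-bla HEK293T cells, 2000/well, 2% charcoal-stripped FBS; compound titration 16 h at 37 C; CCF4 beta-lactamase ratio read. Normalized to 50 nM 1-alpha,25-dihydroxyvitamin D3 (100%) and DMSO; Hill fit gives EC50, efficacy.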
# [12] = qHTS assay for small molecule agonists of retinoid X receptor alpha signaling (AID 588544); conditions: HEK293T RXRa-UAS-bla, beta-lactamase reporter, 18 h; 530 nm emission
# [13] = biological target: Retinoic acid receptor RXR-alpha (Homo sapiens) (UniProt P19793); test: as above
# [14] = biological target: Thyroid hormone receptor beta (Homo sapiens) (UniProt P10828); test: qHTS assay for small molecule agonists of thyroid hormone receptor beta signaling (AID 588545)
# Outline: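 Compounds were tested as agonists in TR-UAS-bla-GripTite HEK 293 cells. After 18 hrs at 37 C, CCF4 substrate was added and fluorescence read after 2 hrs at room temperature.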
# [15] = qHTS assay for small molecule antagonists of retinoid X receptor alpha signaling (AID 588546); conditions: HEK293T RXRa-UAS-bla, beta-lactamase ratio, antagonist mode; measured here: W530 green channel, cytotoxicity proxy;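 note: cells stimulated with 9-cis-retinoic acid as agonist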
# Outline: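 Beta-lactamase reporter inhibition, read as CCF4 fluorescence ratio (ex 405, em 460/530 nm) after 2 h at RT. HEK293T UAS-bla cells, 2500/well, were stimulated with 9-cis-RA at 500 or 100 nM final alongside test compound for 18 h at 37 C.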
# [16] = biological target: Estrogen receptor (Homo sapiens) (UniProt P03372); test: qHTS assay for small molecule antagonists of estrogen receptor alpha signaling (AID 588513; active = well fitted curve in the direction sought with a large enough effect in the signal ratio, with a control signal flat, not every such curve was filed as active; the % refers to the signal ratio)
# Outline: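 ER-alpha-UAS-bla GripTite HEK 293 cells in 2% charcoal/dextran-treated FBS medium; compounds titrated (1:2, duplicate), then stimulated with 0.5 nM 17-beta-estradiol for 18 h at 37C. CCF4 beta-lactamase fluorescence; Hill-fit IC50 and efficacy.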
# [17] = biological target: Estrogen receptor (Homo sapiens) (UniProt P03372); test: qHTS assay for small molecule agonists of estrogen receptor alpha signaling (AID 588514); note: nearly all actives have a fitted effect of over 70% in size
# Outline: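 Cells were plated at 5000/well, incubated 4 hrs at 37 C, dosed with compound titration series, incubated 18 hrs at 37 C, loaded with CCF4 dye for 2 hrs at RT, then fluorescence was read.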
# [18] = biological target: Glucocorticoid receptor (Homo sapiens) (UniProt P04150); test: qHTS assay for small molecule antagonists of glucocorticoid receptor signaling (AID 588533; active = well fitted inhibition curve with a large enough effect in the signal ratio, with a control signal flat, not every such curve was filed as active; the % refers to the signal ratio;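 note: cells stimulated with 2 nM dexamethasone as agonist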)
# Outline: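 Antagonist-mode qHTS: compound titrations added to GRE-bla HeLa cells, then dexamethasone 2 nM final; 18 h, 37 C. CCF4 FRET fluorescence normalized to dexamethasone and DMSO; IC50 from Hill fit.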
# [19] = biological target: Androgen receptor (Homo sapiens) (UniProt P10275); test: qHTS assay for small molecule antagonists of androgen receptor signaling (AID 588516; active = well fitted curve in the direction sought with a large enough effect in the signal ratio, with a control signal flat, not every such curve was filed as active; the % refers to the signal ratio)
# Outline: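 AR-UAS-bla GripTite HEK 293 cells (2000/well) treated with compound titrations plus 10 nM R1881 for 16 h at 37C. Beta-lactamase read by CCF4 FRET (460/530 nm); IC50 from Hill fits, normalized to R1881 and DMSO control wells.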
# Peroxisome proliferator-activated receptor delta (Homo sapiens), sequence (Q03181 whole entry, looked up): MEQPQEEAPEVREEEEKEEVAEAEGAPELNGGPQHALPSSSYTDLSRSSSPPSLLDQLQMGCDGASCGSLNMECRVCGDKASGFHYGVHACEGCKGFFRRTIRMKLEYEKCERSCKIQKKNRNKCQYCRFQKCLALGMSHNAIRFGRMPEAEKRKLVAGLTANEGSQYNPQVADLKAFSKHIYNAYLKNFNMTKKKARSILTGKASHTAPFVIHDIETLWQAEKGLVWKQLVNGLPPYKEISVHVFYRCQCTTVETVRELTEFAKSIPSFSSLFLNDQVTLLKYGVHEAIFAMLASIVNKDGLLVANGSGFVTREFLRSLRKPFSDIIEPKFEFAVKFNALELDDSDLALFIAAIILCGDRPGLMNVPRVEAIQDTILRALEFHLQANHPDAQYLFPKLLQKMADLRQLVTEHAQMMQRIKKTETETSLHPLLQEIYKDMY
# Androgen receptor (Homo sapiens), sequence (P10275 whole entry, looked up): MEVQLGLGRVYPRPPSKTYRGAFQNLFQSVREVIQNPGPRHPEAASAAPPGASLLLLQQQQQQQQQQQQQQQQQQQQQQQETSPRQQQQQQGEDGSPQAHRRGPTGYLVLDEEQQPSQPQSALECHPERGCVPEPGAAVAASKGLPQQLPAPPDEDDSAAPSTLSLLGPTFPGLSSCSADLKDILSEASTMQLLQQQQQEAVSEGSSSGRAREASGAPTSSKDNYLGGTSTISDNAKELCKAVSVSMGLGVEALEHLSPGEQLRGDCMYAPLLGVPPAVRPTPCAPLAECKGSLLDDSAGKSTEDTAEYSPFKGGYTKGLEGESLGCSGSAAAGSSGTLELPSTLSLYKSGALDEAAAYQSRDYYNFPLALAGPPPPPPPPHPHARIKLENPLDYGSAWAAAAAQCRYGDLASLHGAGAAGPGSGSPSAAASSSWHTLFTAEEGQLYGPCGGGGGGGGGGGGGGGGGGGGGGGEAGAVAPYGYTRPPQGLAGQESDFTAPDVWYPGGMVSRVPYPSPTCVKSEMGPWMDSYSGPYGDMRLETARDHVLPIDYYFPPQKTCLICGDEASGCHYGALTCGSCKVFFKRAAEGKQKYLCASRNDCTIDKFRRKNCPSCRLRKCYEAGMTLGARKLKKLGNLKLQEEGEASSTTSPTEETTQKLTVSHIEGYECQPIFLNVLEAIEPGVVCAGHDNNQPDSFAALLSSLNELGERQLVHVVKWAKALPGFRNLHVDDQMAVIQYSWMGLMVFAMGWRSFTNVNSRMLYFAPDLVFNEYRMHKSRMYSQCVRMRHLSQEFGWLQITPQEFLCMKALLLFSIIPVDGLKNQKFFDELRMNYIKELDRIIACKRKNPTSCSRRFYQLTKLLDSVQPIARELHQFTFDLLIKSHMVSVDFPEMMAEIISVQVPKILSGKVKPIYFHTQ
# Peroxisome proliferator-activated receptor gamma (Homo sapiens), sequence (P37231 whole entry, looked up): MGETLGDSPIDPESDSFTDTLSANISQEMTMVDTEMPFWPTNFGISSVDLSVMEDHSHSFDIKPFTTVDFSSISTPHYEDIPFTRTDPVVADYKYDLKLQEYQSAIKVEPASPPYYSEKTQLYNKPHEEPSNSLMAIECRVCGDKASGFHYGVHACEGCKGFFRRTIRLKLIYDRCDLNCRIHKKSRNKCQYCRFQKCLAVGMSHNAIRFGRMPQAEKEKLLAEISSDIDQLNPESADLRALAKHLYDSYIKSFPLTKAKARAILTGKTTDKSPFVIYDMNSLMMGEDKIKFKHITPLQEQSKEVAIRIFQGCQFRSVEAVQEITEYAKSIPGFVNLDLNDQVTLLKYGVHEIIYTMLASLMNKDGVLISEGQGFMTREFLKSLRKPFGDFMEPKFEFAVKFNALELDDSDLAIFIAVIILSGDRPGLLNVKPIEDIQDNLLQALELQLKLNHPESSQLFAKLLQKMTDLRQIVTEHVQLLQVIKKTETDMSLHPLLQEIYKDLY
# Retinoic acid receptor RXR-alpha (Homo sapiens), sequence (P19793 whole entry, looked up): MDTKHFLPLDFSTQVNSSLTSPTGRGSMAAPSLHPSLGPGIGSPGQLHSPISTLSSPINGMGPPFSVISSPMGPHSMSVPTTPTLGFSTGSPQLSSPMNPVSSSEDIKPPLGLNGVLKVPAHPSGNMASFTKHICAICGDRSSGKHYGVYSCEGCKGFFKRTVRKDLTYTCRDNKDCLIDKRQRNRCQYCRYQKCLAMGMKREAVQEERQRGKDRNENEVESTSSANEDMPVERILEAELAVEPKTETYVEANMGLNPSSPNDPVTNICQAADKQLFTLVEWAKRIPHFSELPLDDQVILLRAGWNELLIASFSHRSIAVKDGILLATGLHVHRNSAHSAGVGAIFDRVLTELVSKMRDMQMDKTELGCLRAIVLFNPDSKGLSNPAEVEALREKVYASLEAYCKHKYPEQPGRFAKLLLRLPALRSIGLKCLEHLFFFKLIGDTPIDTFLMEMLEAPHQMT
# Glucocorticoid receptor (Homo sapiens), sequence (P04150 whole entry, looked up): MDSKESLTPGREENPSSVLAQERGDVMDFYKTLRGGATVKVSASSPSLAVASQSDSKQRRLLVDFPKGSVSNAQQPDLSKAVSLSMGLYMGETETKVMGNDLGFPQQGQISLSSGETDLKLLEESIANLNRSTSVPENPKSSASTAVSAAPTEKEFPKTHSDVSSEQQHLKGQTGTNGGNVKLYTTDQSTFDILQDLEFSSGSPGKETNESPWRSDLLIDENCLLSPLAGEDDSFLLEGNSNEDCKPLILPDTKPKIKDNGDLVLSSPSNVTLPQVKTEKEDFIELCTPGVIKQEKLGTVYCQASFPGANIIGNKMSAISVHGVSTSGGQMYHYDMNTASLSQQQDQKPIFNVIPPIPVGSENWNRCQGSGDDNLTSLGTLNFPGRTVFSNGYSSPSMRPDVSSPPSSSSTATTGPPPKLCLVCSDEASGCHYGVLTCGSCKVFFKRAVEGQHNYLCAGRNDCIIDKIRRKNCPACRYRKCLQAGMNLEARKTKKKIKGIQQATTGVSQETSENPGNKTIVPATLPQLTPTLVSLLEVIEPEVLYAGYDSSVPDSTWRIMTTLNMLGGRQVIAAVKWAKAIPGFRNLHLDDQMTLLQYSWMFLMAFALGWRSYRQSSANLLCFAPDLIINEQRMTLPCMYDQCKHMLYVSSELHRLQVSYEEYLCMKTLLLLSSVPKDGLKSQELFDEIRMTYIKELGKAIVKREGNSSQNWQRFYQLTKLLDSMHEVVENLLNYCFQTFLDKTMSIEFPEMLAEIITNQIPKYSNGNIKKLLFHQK
# Vitamin D3 receptor (Homo sapiens), sequence (P11473 whole entry, looked up): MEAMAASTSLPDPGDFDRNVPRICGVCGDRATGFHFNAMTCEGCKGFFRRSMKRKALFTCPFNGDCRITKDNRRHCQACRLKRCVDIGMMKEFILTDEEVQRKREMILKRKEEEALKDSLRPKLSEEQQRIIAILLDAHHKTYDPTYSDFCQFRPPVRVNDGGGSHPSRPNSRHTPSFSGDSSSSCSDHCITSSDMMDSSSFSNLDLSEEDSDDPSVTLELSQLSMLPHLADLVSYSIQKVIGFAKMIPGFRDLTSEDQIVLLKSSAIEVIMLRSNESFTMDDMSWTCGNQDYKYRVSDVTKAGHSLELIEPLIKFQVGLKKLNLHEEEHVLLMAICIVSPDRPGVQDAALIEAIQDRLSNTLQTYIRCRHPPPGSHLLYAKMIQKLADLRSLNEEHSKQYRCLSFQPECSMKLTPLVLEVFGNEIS
# Bile acid receptor (Homo sapiens), sequence (Q96RI1 whole entry, looked up): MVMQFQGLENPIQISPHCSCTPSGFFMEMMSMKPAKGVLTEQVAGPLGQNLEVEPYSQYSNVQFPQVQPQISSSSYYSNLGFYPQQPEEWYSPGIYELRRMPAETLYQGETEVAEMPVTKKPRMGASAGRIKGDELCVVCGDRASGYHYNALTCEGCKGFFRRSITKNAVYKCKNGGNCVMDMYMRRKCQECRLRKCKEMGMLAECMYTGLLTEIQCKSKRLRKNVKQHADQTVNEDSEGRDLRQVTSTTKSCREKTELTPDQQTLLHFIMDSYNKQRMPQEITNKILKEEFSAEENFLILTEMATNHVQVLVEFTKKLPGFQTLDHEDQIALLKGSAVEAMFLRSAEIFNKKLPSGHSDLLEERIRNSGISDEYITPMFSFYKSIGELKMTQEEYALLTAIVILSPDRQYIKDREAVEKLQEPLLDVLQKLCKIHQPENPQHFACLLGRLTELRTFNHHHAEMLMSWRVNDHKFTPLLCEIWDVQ
# Thyroid hormone receptor beta (Homo sapiens), sequence (P10828 whole entry, looked up): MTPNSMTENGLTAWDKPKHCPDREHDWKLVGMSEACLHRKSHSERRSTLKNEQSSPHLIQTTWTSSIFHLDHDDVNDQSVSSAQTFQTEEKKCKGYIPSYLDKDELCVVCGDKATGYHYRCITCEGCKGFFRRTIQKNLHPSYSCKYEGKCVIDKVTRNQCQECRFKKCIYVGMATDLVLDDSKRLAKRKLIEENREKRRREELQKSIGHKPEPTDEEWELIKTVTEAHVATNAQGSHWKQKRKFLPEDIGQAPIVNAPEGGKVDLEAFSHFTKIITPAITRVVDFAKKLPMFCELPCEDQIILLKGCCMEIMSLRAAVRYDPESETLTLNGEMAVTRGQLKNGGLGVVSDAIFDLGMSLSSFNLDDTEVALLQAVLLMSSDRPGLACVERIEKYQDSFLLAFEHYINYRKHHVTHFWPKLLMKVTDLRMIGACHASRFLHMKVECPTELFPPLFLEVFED
smiles,measurement,setting,value
Nc1ccc([N+](=O)[O-])cc1O,outcome,[1],inactive
same,activation,[2],-3.53% (inactive) and -2.23% (inactive)
same,outcome,[3],inactive
C1=CC2C3C=CC(C3)C2C1 (stereo unspecified),activation,[2],-0.353% (inactive)
O=[N+]([O-])c1cc([N+](=O)[O-])c2ccccc2c1,activation,[4],-1.64% (inactive)
same,activation,[5],-0.539% (inactive)
same,outcome,[3],inactive
same,max response,[6],44.3%
same,Potency,[7],inactive
same,outcome,[8],inactive
same,Potency,[9],inactive
same,Potency,[10],inactive
same,outcome,[11],inactive
same,max response,[12],-2.69%
same,Potency,[13],inactive
same,outcome,[14],inactive
same,max response,[15],-9.65%
OCCCBr,Potency,[16],inactive
same,outcome,[17],inactive
same,activation,[5],-1.2% (inactive)
same,Potency,[18],inactive
same,outcome,[8],inactive
same,Potency,[9],inactive
same,Potency,[10],inactive
same,outcome,[11],inactive
same,max response,[12],-10.8%
same,Potency,[13],inactive
same,outcome,[14],inactive
same,max response,[15],-9.62%
CC(C)(c1ccc(O)cc1)c1ccc(O)cc1,activation,[4],-6.96% (inactive)
same,outcome,[3],inactive
same,Potency,[9],inactive
same,max response,[12],0.616% and 8.18%
same,Potency,[13],inactive
CCOP(=O)(NC(C)C)Oc1ccc(SC)c(C)c1 (stereo unspecified),activation,[4],2.45% (inactive) and -12.7% (inactive)
same,outcome,[1],inactive
same,activation,[2],5.65% (inactive) and 4.82% (inactive)
same,activation,[5],3.01% (inactive) and -4.29% (inactive)
same,outcome,[3],inactive
same,max response,[6],97.8%
same,Potency,[7],inactive
same,outcome,[8],inactive
same,Potency,[9],inactive and 44.7 µM (active)
same,Potency,[10],inactive
same,outcome,[11],inactive
same,max response,[12],8.26%
same,Potency,[13],inactive
same,max response,[15],1.81% and -9.53%
Nc1ccc(Sc2ccc(N)cc2)cc1,Potency,[16],inactive
same,outcome,[1],inactive
same,activation,[2],-1.33% (inactive)
same,activation,[5],8.24% (inactive) and -4.53% (inactive)
same,Potency,[18],inactive
same,outcome,[3],inactive
same,outcome,[8],inactive
same,Potency,[9],inactive
same,Potency,[10],inactive
same,outcome,[11],inactive
same,max response,[12],14.5% and 0.308%
same,Potency,[13],inactive
same,outcome,[14],inactive
same,max response,[15],1.56% and -5.13%
Clc1cnc(Oc2ccc(Oc3ncc(Cl)cc3Cl)cc2)c(Cl)c1,outcome,[1],inactive
same,activation,[2],0.177% (inactive)
same,activation,[5],-2.42% (inactive)
same,Potency,[18],inactive
same,outcome,[3],inactive
same,max response,[6],17%
same,Potency,[7],inactive
same,Potency,[9],inactive
same,Potency,[10],inactive
same,outcome,[11],inactive
same,max response,[15],-4.82%
COc1ccc(C(c2ccc(OC)cc2)C(Cl)(Cl)Cl)cc1,activation,[2],7.99% (inactive) and 4.38% (inactive) and 7.59% (inactive)
same,activation,[5],4.73% (inactive) and 3.18% (inactive) and 4.31% (inactive)
same,outcome,[3],inactive
same,outcome,[8],inactive
same,Potency,[9],inactive and 28.2 µM (active)
same,Potency,[10],inactive
same,outcome,[11],inactive
same,outcome,[14],inactive
same,max response,[15],-3.69% and 8.92%
CCCCCCCCc1ccc(O)cc1,activation,[4],-7.85% (inactive) and -15.7% (inactive)
same,activation,[5],0.354% (inactive) and -8.06% (inactive)
same,outcome,[3],inactive
same,max response,[6],-43.1% and -32.6%
same,Potency,[7],inactive
same,outcome,[8],inactive
same,Potency,[9],inactive
same,Potency,[10],inactive
same,outcome,[11],inactive
same,max response,[12],-5.76% and -13.1%
same,Potency,[13],inactive
same,outcome,[14],inactive
same,max response,[15],-5.97%
Nc1ccc([N+](=O)[O-])cc1,activation,[4],7.63% (inactive)
same,outcome,[1],inactive
same,activation,[2],-1.05% (inactive)
same,activation,[5],0.519% (inactive)
same,outcome,[8],inactive
same,Potency,[10],inactive
same,outcome,[11],inactive
same,max response,[12],6.91%
same,Potency,[13],inactive
same,outcome,[14],inactive
same,max response,[15],1.67%
O=C(Oc1ccccc1)c1cccc(C(=O)Oc2ccccc2)c1,activation,[2],0.748% (inactive)
O=C(Nc1ccccc1-c1ccc(Cl)cc1)c1cccnc1Cl,Potency,[16],inactive
same,outcome,[17],inactive
same,activation,[5],-16.1% (inactive)
same,Potency,[18],inactive
same,outcome,[3],inactive
same,outcome,[8],inactive
same,Potency,[10],inactive
same,outcome,[11],inactive
same,outcome,[14],inactive
same,max response,[15],-4.9%
CCOCCOC(C)=O,Potency,[16],inactive
same,outcome,[17],inactive
same,activation,[5],-2.6% (inactive)
same,Potency,[18],inactive
same,outcome,[3],inactive
same,outcome,[8],inactive
same,Potency,[9],inactive
same,Potency,[10],inactive
same,outcome,[11],inactive
same,max response,[12],-8.15%
same,Potency,[13],inactive
same,max response,[15],-4.94%
COC(C)(C)CCCC(C)C/C=C/C(C)=C/C(=O)OC(C)C (stereo unspecified),activation,[4],-13.7% (inactive) and -1.74% (inactive)
same,Potency,[19],inactive
same,outcome,[8],inactive
same,max response,[12],13.2%
same,Potency,[13],inactive
same,outcome,[14],inactive
same,max response,[15],2.28% and 4.86%
